Legend:
Test in all cases: log2 ratio of Biotin-Ahx-Ub-VS probe labelling (fragment/DMSO); higher = less target engagement (more negative = stronger competition), active = hit call of the paper (q ≤ 0.05, log2 ratio ≤ -1)
Settings in all cases: compound concentration: 200 uM; treatment time: 3 h
USP19 = molecular target: T1, USP19 (UniProt O94966)
T1 sequence (whole entry): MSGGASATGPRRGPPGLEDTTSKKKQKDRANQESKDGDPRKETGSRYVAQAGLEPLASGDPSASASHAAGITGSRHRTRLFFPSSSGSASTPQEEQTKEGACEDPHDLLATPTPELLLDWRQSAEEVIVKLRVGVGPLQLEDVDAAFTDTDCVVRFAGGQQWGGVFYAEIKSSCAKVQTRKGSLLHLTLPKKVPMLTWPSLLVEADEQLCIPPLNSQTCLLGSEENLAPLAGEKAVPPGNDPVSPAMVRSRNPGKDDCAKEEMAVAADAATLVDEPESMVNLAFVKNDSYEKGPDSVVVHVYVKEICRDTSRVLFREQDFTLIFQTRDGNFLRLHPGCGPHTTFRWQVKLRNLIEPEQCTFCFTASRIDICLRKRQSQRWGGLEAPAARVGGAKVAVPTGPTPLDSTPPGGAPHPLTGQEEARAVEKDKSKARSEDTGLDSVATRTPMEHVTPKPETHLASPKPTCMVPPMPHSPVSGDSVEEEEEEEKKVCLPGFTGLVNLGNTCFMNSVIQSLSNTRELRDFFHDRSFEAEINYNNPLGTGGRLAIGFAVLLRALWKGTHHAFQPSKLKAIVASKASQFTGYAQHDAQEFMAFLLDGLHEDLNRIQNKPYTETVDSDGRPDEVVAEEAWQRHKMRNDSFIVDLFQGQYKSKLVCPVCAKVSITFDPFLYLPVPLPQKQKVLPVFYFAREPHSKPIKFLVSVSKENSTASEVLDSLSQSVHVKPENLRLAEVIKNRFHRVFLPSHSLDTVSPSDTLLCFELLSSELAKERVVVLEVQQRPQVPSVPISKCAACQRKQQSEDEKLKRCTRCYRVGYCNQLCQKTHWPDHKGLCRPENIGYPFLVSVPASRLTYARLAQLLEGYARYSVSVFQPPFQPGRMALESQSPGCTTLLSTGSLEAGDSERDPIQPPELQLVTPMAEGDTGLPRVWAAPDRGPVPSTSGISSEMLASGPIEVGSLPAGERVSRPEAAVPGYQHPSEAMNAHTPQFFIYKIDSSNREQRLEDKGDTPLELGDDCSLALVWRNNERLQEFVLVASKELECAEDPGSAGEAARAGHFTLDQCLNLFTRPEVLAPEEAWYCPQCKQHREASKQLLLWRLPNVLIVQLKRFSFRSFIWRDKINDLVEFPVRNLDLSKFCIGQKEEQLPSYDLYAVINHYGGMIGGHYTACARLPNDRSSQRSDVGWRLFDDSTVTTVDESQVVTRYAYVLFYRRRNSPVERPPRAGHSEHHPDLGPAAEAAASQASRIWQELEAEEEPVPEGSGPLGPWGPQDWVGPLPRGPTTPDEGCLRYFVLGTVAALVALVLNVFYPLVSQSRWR
Outline: (§1)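 Labelling with Biotin-Ahx-Ub-VS (0.5 µM final, 1 h) followed a 3 h triplicate treatment of HEK293T lysate (495 µg per sample, Tris/CHAPS/IGEPAL buffer with protease inhibitors) with fragment at 200 µM or vehicle. Labelled DUBs were NeutrAvidin-enriched, digested with LysC and trypsin, and run by diaPASEF LC-MS/MS. The values, average log2 fragment/vehicle ratios by unpaired t-test, come from global-median-normalised Spectronaut label-free quantities. Proteins with ≥2 unique peptides were used.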

USP24 = USP24 (UniProt Q9UPU5)
Outline: as §1

USP25 = molecular target: T2, USP25 (UniProt Q9UHP3)
T2 sequence (whole entry): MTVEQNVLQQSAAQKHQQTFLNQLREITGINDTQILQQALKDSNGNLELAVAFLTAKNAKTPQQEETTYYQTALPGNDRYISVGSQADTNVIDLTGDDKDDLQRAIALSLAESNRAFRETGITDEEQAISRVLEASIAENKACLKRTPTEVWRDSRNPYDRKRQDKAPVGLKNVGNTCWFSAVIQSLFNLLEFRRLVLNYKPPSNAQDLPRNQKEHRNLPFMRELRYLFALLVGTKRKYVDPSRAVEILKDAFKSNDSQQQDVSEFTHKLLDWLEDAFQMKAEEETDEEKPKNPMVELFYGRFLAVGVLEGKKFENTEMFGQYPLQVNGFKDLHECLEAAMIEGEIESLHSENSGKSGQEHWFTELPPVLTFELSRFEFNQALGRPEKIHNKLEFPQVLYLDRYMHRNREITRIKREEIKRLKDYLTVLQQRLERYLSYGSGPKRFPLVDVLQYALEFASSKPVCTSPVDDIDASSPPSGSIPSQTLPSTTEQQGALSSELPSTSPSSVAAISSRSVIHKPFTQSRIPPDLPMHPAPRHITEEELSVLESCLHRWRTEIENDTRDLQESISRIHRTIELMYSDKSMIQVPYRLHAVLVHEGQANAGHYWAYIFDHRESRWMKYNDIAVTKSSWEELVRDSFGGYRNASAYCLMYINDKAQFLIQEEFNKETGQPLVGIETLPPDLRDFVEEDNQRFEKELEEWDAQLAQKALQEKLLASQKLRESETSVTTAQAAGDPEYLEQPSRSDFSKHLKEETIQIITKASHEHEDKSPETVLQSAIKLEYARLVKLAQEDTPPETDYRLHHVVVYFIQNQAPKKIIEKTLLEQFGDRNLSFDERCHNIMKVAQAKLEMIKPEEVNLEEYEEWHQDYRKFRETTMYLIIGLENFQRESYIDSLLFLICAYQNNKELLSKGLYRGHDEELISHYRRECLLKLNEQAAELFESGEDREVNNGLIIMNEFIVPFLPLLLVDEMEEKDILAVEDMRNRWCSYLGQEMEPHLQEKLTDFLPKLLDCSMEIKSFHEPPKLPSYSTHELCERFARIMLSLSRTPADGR
Outline: as §1

USP28 = molecular target: T3, USP28 (UniProt Q96RU2)
T3 sequence (whole entry): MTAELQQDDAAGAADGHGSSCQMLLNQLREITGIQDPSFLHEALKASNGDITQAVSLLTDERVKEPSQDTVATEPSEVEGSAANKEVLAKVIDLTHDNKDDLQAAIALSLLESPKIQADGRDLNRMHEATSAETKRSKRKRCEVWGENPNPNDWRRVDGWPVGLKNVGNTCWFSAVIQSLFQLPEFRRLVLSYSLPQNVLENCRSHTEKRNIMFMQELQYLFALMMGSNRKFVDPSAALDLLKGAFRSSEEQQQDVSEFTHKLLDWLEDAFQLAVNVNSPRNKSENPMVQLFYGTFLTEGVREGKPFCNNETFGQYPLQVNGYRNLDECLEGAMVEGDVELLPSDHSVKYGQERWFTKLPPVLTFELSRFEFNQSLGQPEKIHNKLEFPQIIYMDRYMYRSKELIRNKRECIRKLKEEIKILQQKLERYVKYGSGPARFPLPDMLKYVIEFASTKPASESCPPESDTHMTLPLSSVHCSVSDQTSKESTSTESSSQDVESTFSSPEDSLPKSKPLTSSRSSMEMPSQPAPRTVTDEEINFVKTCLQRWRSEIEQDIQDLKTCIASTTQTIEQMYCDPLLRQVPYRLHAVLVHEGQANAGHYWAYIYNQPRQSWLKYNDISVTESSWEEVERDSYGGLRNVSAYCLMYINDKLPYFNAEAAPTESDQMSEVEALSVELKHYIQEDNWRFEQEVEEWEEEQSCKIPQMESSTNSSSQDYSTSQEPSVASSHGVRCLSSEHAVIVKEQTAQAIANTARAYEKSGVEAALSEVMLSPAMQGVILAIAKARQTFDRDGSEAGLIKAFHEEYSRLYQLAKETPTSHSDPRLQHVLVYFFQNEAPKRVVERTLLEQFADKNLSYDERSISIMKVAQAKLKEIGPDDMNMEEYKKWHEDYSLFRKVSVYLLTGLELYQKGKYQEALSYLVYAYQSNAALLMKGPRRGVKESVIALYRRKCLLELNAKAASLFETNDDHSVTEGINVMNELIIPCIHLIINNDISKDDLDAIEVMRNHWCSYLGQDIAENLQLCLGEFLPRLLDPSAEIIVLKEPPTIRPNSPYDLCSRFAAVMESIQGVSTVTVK
Outline: as §1

Measured: log2 ratio of Biotin-Ahx-Ub-VS probe labelling

USP24, sequence (Q9UPU5 whole entry): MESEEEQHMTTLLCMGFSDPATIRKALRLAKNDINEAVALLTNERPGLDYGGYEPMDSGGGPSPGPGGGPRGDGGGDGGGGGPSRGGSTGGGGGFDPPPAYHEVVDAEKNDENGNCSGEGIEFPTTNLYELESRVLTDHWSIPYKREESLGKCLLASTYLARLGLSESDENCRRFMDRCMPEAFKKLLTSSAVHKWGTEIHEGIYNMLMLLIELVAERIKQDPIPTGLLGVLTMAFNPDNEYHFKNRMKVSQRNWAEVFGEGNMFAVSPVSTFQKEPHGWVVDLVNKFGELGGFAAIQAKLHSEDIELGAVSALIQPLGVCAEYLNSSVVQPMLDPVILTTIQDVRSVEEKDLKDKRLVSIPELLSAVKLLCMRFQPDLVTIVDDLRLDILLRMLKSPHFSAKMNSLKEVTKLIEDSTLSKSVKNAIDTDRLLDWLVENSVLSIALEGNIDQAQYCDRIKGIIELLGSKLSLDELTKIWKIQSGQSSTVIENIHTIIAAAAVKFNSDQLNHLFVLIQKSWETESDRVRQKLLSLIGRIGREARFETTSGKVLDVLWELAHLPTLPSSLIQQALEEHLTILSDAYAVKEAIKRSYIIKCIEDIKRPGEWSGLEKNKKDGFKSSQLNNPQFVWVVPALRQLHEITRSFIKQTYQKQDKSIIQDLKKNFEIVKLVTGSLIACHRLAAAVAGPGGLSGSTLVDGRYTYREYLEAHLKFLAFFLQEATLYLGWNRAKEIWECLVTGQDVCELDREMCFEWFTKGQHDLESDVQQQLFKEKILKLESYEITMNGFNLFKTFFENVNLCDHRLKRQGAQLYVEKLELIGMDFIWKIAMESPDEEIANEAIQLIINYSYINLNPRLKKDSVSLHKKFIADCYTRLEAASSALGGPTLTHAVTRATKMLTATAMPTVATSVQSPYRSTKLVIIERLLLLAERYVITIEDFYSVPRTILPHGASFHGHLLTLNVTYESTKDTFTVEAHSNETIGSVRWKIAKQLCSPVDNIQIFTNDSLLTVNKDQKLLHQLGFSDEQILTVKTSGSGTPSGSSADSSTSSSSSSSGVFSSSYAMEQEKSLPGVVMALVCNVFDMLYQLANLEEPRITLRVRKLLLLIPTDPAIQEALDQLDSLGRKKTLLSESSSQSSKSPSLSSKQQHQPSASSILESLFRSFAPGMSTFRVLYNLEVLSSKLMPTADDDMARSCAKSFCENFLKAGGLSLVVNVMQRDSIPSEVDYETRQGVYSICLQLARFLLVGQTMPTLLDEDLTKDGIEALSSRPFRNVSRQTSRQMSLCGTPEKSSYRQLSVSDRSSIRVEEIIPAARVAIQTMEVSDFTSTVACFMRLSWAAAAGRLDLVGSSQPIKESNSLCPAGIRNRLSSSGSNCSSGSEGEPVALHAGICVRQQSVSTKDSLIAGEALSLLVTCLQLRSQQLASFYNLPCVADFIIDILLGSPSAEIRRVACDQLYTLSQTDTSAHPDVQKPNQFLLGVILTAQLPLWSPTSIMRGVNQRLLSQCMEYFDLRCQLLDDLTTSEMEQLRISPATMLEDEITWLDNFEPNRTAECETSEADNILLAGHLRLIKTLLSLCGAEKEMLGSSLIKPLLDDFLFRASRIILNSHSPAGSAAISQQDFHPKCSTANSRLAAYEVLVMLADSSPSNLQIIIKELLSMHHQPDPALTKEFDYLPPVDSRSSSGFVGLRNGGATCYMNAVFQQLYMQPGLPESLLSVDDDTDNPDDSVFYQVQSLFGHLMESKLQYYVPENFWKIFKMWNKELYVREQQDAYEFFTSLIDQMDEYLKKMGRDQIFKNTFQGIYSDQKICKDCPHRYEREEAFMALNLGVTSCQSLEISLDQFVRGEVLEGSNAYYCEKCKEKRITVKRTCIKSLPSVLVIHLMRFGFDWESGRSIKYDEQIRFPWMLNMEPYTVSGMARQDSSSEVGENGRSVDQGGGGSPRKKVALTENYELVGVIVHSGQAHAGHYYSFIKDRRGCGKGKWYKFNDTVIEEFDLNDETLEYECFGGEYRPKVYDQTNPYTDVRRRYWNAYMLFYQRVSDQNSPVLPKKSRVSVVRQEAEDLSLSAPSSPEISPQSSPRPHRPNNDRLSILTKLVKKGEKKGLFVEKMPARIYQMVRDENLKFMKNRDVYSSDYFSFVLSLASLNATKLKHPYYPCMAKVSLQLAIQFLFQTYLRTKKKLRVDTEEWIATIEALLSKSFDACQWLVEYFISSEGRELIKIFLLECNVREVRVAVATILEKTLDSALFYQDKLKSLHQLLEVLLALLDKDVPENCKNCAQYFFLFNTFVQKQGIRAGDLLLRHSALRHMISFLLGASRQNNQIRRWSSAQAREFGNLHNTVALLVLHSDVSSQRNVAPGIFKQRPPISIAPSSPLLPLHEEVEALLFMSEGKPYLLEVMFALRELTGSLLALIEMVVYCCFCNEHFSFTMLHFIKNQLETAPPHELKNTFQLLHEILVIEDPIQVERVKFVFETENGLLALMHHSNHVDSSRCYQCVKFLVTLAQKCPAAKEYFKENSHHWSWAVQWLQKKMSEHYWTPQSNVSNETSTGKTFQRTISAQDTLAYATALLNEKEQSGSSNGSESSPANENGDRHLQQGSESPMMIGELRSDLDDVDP

Cc1nc(CN2CCN(C(=O)CCl)CC2)cs1
inactive: USP19 -0.347 | USP24 -0.513 | USP25 -0.212 | USP28 -0.543

From the supplement of paper PMC11732987, “Enantioselective OTUD7B fragment discovery through chemoproteomics screening and high-throughput optimisation” (Communications Chemistry, 2025)
